This note sets out measurements from PubChem BioAssay (Tox21).

A short description of assay [1]: qHTS assay to identify small molecule antagonists of the estrogen receptor alpha (ER-alpha) signaling pathway using the BG1 cell line in the presence of 0.1 nM 17-beta-estradiol - cell viability counter screen (AID 1259241). Further: nearly all actives have a fitted effect of over 40% in size. The gist of the method:
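Viability in VM7Luc4E2 cells after 22 hr compound exposure under 0.1 nM 17beta-estradiol stimulation, by CellTiter-Fluor.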

Assay [2] is described as follows: qHTS assay to identify small molecule antagonists of the androgen receptor (AR) signaling pathway using the MDA cell line in the presence of 0.5 nM R1881 - cell viability counter screen (AID 1259242). Further: nearly all actives have a fitted effect of over 45% in size. The method, boiled down: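 MDA-kb2 cells (human breast carcinoma, stably carrying MMTV-luciferase reporter) were exposed to compounds with 0.5 nM R1881 (final) for 16 hr at 37C, 0% CO2; viability then read as live-cell protease fluorescence (CellTiter-Fluor, 30 min) in the same wells.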

For assay [3], the target named is Estrogen receptor (Homo sapiens) (UniProt P03372). The assay is described as follows: qHTS assay to identify small molecule antagonists of the estrogen receptor alpha (ER-alpha) signaling pathway using the BG1 cell line in the presence of 0.1 nM 17-beta-estradiol (AID 1259244). Further: nearly all actives have a fitted effect of over 50% in size. The gist of the method: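 VM7Luc4E2 cells (endogenous full-length ER-alpha, stable 4xERE-luciferase) were grown 5 days in phenol red-free medium with charcoal-stripped FBS, then exposed 22 h at 37C to compounds plus 0.1 nM (final) 17beta-estradiol; ONE-Glo luminescence read-out.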
Estrogen receptor (Homo sapiens), sequence (P03372 whole entry, looked up): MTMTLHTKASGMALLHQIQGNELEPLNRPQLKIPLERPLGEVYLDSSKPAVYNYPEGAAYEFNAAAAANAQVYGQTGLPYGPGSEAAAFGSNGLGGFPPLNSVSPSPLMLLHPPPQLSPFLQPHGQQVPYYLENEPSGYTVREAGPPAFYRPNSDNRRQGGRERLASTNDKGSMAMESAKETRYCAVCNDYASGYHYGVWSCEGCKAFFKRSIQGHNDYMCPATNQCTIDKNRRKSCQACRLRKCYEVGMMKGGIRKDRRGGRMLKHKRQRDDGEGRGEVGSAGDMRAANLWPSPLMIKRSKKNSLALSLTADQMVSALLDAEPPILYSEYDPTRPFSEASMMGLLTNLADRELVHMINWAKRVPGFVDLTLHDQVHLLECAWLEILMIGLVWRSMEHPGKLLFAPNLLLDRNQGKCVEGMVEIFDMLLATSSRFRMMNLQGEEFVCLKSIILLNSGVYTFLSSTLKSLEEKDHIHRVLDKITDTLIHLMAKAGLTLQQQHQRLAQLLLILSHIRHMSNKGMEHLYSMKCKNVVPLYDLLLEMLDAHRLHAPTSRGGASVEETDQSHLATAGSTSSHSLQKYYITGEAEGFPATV
A general note: qHTS replaces the single test concentration by a dilution series.

A short description of assay [4]: qHTS assay to identify small molecule HDAC inhibitors (AID 1259364). Further: top concentration of the series differs between compounds; nearly all actives have a fitted effect of over 45% in size. The method, boiled down:
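Wild-type HCT-116 cells were plated overnight, exposed to compounds for 2 h at 37 °C, then given HDAC-Glo class I/II luminogenic reagent for 30 min at room temperature before luminescence was read.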

Assay [5] is described as follows: qHTS assay to identify small molecule agonists of the sonic hedgehog signaling (Shh) pathway - cell viability counter screen (AID 1259366). Further: nearly all actives have a fitted effect of over 50% in size. The gist of the method: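 Stable Gli1-Luc NIH/3T3 clone, 2,000 cells/well. Compound exposure 24hr at 37C. Read-out: CellTiter-Fluor fluorescence.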
The nature of assay [6]: qHTS assay to identify small molecule antagonists of the sonic hedgehog signaling (Shh) pathway - cell viability counter screen (AID 1259367). Further: nearly all actives have a fitted effect of over 55% in size. The gist of the method:
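Seed 3T3 Gli1-Luc cells at 2,000 per well; incubate 4 hr; add compound in DMSO, then conditioned medium; incubate at 37C with 5% CO2; add CellTiter-Fluor after 23 hr; read fluorescence 1 hr later.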

A short description of assay [7]: qHTS assay to identify small molecule agonists of the sonic hedgehog signaling (Shh) pathway (AID 1259368; calls by dose curve; further: series mostly up to about 92 µM; nearly all actives have a fitted effect of over 15% in size). The gist of the method:
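NIH/3T3-derived 3T3Gli1-Luc cells carrying a stably integrated Gli1 response element–firefly luciferase reporter were plated, left 4 hr at 37 C, then given compounds in DMSO for 24 hr. Luminescence was read 30 min after adding luciferase reagent.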

Assay [8] in a line: qHTS assay to identify small molecule antagonists of the sonic hedgehog signaling (Shh) pathway (AID 1259369; calls by dose curve; further: nearly all actives have a fitted effect of over 45% in size; further: potency means the concentration at half of the fitted maximal effect). The method, boiled down: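 NIH/3T3-derived 3T3Gli1-Luc cells with stably integrated Gli1-Luc reporter were preincubated 4hr at 37 C, then given compounds in DMSO plus Shh conditioned medium and incubated 24hr. Firefly luciferase luminescence read after 30min reagent at room temperature.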

Assay [9] concerns the target Estrogen receptor beta (Homo sapiens) (UniProt Q92731). The assay is described as follows: qHTS assay to identify small molecule agonists of the estrogen receptor beta (ER-beta) signaling pathway (AID 1259377; active means well fitted activation curve with a large enough effect in the signal ratio in the repeat runs, not every such curve was filed as active; the % refers to the signal ratio). The method, boiled down: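 Measured by fluorescence intensity from a B/G FRET beta-lactamase substrate (2 h, room temperature) in ER-beta-UAS-bla HEK293T cells treated with DMSO-dissolved compounds for 16 hr at 37C and 5% CO2.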

The target is the same in assay [10]. In words: qHTS assay to identify small molecule antagonists of the estrogen receptor beta (ER-beta) signaling pathway (AID 1259378; active means well fitted inhibition curve with a large enough effect in the signal ratio in the repeat runs, not every such curve was filed as active; the % refers to the signal ratio). The method, boiled down:
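ER-beta-UAS-bla HEK293T cells in 2% charcoal-stripped FBS medium treated with compound plus 1nM final 17-beta-estradiol for 16 hr at 37C. Beta-lactamase reporter read by FRET substrate fluorescence after 2 hours at room temperature.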

Assay [11] can be described thus: qHTS assay to identify small molecule agonists of the estrogen receptor beta (ER-beta) signaling pathway - cell viability counter screen (AID 1259380). Further: nearly all actives have a fitted effect of over 30% in size. Further: potency means the concentration at half of the fitted maximal effect. The gist of the method:
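ER-beta-UAS-bla HEK293T cells in medium with 2% charcoal-stripped FBS were preincubated 6 hr at 37C, dosed with compound in DMSO for 16 hr, then after the bla read, CellTiter-Glo was added for 30 min at room temperature; luminescence recorded.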

Assay [12] in a line: qHTS assay to identify small molecule antagonists of the estrogen receptor beta (ER-beta) signaling pathway - cell viability counter screen (AID 1259382). Further: nearly all actives have a fitted effect of over 55% in size. Further: potency means the concentration at half of the fitted maximal effect. The gist of the method:
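ER-beta-UAS-bla HEK293T cells (2,000/well, 2% charcoal-stripped FBS) were pre-incubated 6 hr at 37C, then given compound plus 1nM final 17-beta-estradiol for 16 hr. Viability was read in the same wells by CellTiter-Glo luminescence after 30 min at room temperature.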

The target in assay [13] is Estrogen receptor (Homo sapiens) (UniProt P03372). In words: qHTS assay to identify small molecule agonists of the estrogen receptor alpha (ER-alpha) signaling pathway in the presence of an antagonist (AID 1259383; calls by dose curve; further: top concentration of the series differs between compounds; nearly all actives have a fitted effect of over 15% in size). The method, boiled down: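 VM7Luc4E2 cells (endogenous full-length ER-alpha, 4×ERE-luciferase) were precultured 5 days in phenol red-free medium with 10% charcoal-stripped FBS, given 10.0nM ICI-182,780 (final), then treated with compounds at 15 concentrations for 22hr at 37C; luminescence read with ONE-Glo.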

The nature of assay [14]: qHTS assay to identify small molecule agonists or antagonists of the thyroid stimulating hormone receptor (TSHR) signaling pathway - wild type cell line counter screen (AID 1259384; calls by dose curve). The gist of the method: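 Wild-type Hek293 cells, 800/well, 18 h at 37C, then compound with Ro20-1724 for 30 min RT. cAMP by HTRF (cAMP-d2/anti-cAMP cryptate), 1 h RT, fluorescence read. 15 concentrations, triplicates.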

Assay [15] is described as follows: qHTS assay to identify small molecule phospholipidosis (PLD) inducers (AID 1259344; active means well fitted curve in the direction sought with a large enough effect; an effect the other way counts as inactive or inconclusive). The method, boiled down: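 Quantitative HTS in HepG2: compound plus LipidTOX Red dye for 24 h, paraformaldehyde fixation with Hoechst 33342, widefield high-content imaging; amiodarone as positive and DMSO as negative control.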
Assay [16] is described as follows: qHTS assay to identify small molecule HDAC inhibitors - cell viability counter screen (AID 1259365). Further: series mostly up to about 92 µM; nearly all actives have a fitted effect of over 50% in size. The gist of the method: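 Cytotoxicity was gauged in wild-type HCT-116 cells after a brief 2hr treatment with DMSO-dissolved compounds at 37C and 5% CO2, using CellTiter-Glo luminescence developed for 30min at room temperature.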
A short description of assay [17]: qHTS assay to identify small molecule agonists of the androgen receptor (AR) signaling pathway in the presence of an antagonist - cell viability counter screen (AID 1259379). Further: series mostly up to about 92 µM; nearly all actives have a fitted effect of over 25% in size. The method, boiled down: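 MDA-kb2 human breast carcinoma cells (stable MMTV-luciferase, AR/GR responsive) were seeded 3,000 cells/well, pre-incubated 5 hr at 37C without CO2, then given 3.0uM nilutamide and compounds at 15 concentrations for 16 hr. Viability was read by CellTiter-Fluor fluorescence.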

The target in assay [18] is Thyrotropin receptor (Homo sapiens) (UniProt P16473). The assay is described as follows: qHTS assay to identify small molecule antagonists of the thyroid stimulating hormone receptor (TSHR) signaling pathway (AID 1259385; calls by dose curve; further: nearly all actives have a fitted effect of over 20% in size). The method, boiled down: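 TSHR-HEK293 cells (800/well) plated 18 h, then compounds with Ro20-1724 and TSH at 1.5 ng/mL final, 30 min at room temperature. cAMP quantified by HTRF (cAMP-d2/anti-cAMP-cryptate, 1 h); 15 concentrations in triplicate.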
Thyrotropin receptor (Homo sapiens), sequence (P16473 whole entry, looked up): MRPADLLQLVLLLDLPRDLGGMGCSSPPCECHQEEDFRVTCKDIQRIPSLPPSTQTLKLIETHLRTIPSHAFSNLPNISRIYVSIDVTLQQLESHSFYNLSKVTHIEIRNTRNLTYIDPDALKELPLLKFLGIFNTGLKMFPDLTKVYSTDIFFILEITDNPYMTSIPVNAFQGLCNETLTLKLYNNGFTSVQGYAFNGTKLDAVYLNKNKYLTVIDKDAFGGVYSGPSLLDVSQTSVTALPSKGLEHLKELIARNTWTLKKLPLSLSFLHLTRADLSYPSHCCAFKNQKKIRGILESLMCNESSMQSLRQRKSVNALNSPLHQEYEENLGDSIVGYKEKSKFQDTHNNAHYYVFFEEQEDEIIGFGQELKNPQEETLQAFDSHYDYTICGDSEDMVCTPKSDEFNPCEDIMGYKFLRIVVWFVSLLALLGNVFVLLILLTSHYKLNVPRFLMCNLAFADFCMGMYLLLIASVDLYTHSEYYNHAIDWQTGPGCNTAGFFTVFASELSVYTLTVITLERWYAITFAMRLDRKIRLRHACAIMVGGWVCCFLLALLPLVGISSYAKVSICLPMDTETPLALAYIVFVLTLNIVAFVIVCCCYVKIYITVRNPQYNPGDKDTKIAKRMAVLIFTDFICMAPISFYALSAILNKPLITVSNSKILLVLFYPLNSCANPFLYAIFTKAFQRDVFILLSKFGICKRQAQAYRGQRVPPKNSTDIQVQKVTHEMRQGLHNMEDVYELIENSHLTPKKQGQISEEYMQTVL

Values without a mark were called inactive. Inconclusive results are not listed. Active and inactive are the calls of the source. Unless noted, the call rests on the fitted dose curve; in most records, active means well fitted curve in the direction sought with a large enough effect in the repeat runs; inconclusive means weak or mixed curves; inactive means no such curve, though single readings can be large; an effect the other way counts as inactive or inconclusive.
On the % scale 0 is the no-effect control and ±100 the full control effect.

Estrogen receptor beta (Homo sapiens), sequence (Q92731 whole entry, looked up): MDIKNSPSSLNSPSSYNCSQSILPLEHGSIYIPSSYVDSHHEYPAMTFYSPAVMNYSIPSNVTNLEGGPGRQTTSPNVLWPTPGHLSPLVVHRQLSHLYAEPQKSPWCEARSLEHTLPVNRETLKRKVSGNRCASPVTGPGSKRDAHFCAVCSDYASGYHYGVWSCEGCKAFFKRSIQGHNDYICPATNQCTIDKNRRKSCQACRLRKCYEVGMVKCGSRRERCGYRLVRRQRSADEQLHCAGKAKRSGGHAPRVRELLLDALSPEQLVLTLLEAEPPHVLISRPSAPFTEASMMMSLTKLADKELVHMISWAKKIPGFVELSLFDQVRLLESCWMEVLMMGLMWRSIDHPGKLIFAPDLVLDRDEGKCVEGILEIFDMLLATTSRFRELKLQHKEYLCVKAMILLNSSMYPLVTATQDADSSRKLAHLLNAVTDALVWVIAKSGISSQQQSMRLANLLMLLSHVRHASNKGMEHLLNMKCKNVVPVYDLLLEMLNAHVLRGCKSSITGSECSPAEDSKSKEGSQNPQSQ

On to `CN1Cc2cc(C(=O)N3CCC(C4CCNCC4)CC3)ccc2NC(CC(=O)O)C1=O` (stereo not drawn), for which the Potency entry in [1], in [2], in assay [3], in assay [4], in [5] and in [6] was “inactive” in each case. Further, the Potency entry in [8], in [9], in [10], in assay [11], in assay [12] and in assay [13] was “inactive” in each case. Besides, the Potency result in assay [14] is “inactive”. Besides, in [7], the outcome was inactive.

Turning to `NCC(=O)CCC(=O)O`, the Potency result in assay [1], in assay [2], in assay [3], in [15], in assay [16] and in assay [5] was “inactive” each time. The Potency result in assay [6], in [8], in [9], in assay [10], in assay [17] and in assay [11] was “inactive” throughout. The Potency result in assay [12], in assay [13], in assay [14] and in assay [18] was “inactive” each time. Moreover, the result in [7] was inactive.

For `CN(Cc1ccc(C(C)(C)C)cc1)Cc1cccc2ccccc12`, the Potency result in [1], in assay [2], in assay [3], in [4], in assay [16] and in assay [6] was “inactive” in each case. Besides, the Potency entry in assay [8], in assay [9], in [17] and in [13] was “inactive” each time. Besides, the PLD induction in assay [15] is -0.504% [at 7.66 µM]. In addition, the call in [7] was inactive. Further, the figures for the Potency in assay [11] and in [12] were 26.6 µM (active) and 23.7 µM (active), respectively.

Take `O=C(Nc1ccc(S(=O)(=O)N2CCOCC2)cc1)c1cc(Cl)ccc1NS(=O)(=O)c1ccc(Cl)s1`: the Potency result in [1], in assay [2], in assay [3], in assay [15], in assay [4] and in assay [6] was “inactive” each time. Moreover, the Potency result in assay [13], in assay [14] and in [18] was “inactive” in each case. Further, the outcome in [7] was inactive. Moreover, in assay [8], the Potency was 26.6 µM (active).

For `CC1CCC(=O)C1=O` (stereo not drawn), the Potency result in assay [1], in [2], in assay [3], in assay [4], in [16] and in assay [5] was “inactive” each time. In addition, the Potency entry in assay [6], in [8], in assay [11], in [12], in assay [13] and in [18] was “inactive” in each case. The result in assay [7] was inactive.

As for `C=C1[C@H]2CC[C@@H]3[C@H]2C(C)(C)CCC[C@]13C`, the Potency entry in [1], in assay [2], in [3], in assay [4], in assay [16] and in assay [6] was “inactive” each time. The Potency entry in [8], in assay [9], in assay [10], in assay [17], in [11] and in assay [12] was “inactive” throughout. The Potency result in assay [13] is “inactive”. The compound was called inactive in assay [7].

For `CC(C)Cc1ccc(C(C)C(=O)OCc2ccccn2)cc1` (stereo not drawn), the Potency result in assay [1], in assay [2], in assay [3], in assay [4], in assay [5] and in assay [6] was “inactive” throughout. Moreover, the Potency result in [17], in [11], in assay [12] and in assay [13] was “inactive” in each case. The call in [7] was inactive.

Regarding `CC(CC=O)c1ccccc1` (stereo not drawn), the Potency entry in [1], in [2], in assay [3], in assay [4], in [16] and in assay [5] was “inactive” in each case. Besides, the Potency result in assay [6], in assay [9], in assay [10], in [17], in assay [11] and in assay [12] was “inactive” in each case. The Potency result in assay [13] and in assay [14] was “inactive” throughout. Further, the call in [7] was inactive. Also, the Potency in assay [8] is 54.5 µM (active).

Turning to `CCCCC(CC)COC(=O)CCCCCCCCC(=O)OCC(CC)CCCC` (stereo not drawn), the Potency result in [1], in assay [2], in assay [3], in assay [4], in assay [5] and in assay [6] was “inactive” throughout. For the same compound, the Potency result in assay [8], in [11], in assay [12], in [13], in assay [14] and in [18] was “inactive” each time. Further, the compound was classed as inactive in [7].
